Several values for one entry are separate records, joined by “and”; a condition that tells them apart may be missing. Equal values may be shown once. Records with an inconclusive call do not appear. Some structures have more than one record in an assay (separate samples or runs), and their calls can disagree. Activity calls are given as the source filed them.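 How the source made its calls, unless noted: active means normalized viability below 100% at a tested concentration; inactive means the rest.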
Experiments:
[1] = growth inhibition of DIPG glioma cells, dose response, cell-based, SU-DIPG-XVII, MIPE5.0, CellTiter-Glo, qHTS (AID 1347060; cut-off not given, nearly all actives have AC50 up to about 26 µM;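 further: cells exposed to compound for 48 hours before viability readout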); settings: SU-DIPG-XVII viability, CellTiter-Glo ATP luminescence
[2] = growth inhibition of DIPG glioma cells, dose response, cell-based, JHH-DIPG-1, MIPE4.0, CellTiter-Glo, qHTS (AID 1347062; cut-off not given, nearly all actives have AC50 up to about 27 µM;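 further: cells exposed to compound for two days before readout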); settings: JHH-DIPG-1 viability, CellTiter-Glo ATP luminescence
[3] = growth inhibition of DIPG glioma cells, dose response, cell-based, SU-DIPG-IV, MIPE4.0, CellTiter-Glo, qHTS (AID 1347063; cut-off not given, nearly all actives have AC50 up to about 30 µM;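 further: compound exposure lasted 48 hours before the viability readout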); settings: SU-DIPG-IV viability, CellTiter-Glo ATP luminescence
[4] = growth inhibition of DIPG glioma cells, dose response, cell-based, SU-DIPG-XIII, MIPE5.0, CellTiter-Glo, qHTS (AID 1347064; cut-off not given, nearly all actives have AC50 up to about 23 µM;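 further: cells exposed to compound for 48 hours before the viability read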); settings: SU-DIPG-XIII viability, CellTiter-Glo ATP luminescence
[5] = viability loss in pontine glioma line – cell-based, SU-DIPG-XXV, MIPE5.0, CellTiter-Glo, qHTS, dose response (AID 1347065; cut-off not given, nearly all actives have AC50 up to about 26 µM;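 further: cells exposed to compound for 48 hours before ATP readout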); settings: CellTiter-Glo ATP luminescence
[6] = JHH-DIPG-1 glioma cell viability, MIPE5.0 library, CellTiter-Glo luminescence, qHTS (AID 1347067; cut-off not given, nearly all actives have AC50 up to about 26 µM;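 further: cells exposed to compound for 48 hours before readout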); settings: JHH-DIPG-1 glioma viability, CellTiter-Glo ATP luminescence
[7] = SU-DIPG-XXV glioma cell viability, MIPE5.0 library, qHTS (AID 1347068; cut-off not given, nearly all actives have IC50 up to about 30 µM;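 further: cells exposed to compound for 48 hours before viability readout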)
[8] = sensitizers of A549 cells to miR-34 induction, primary screen, imaging, A549 dox-inducible miR-34, nuclei and caspase counts (AID 1347080;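 active means compounds whose cell count with miR-34 switched on is under 0.7 times the count with it off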); settings: A549 miR-34 inducible, Hoechst nuclei count, 48 h
[9] = modifiers of HSF1 nuclear foci, imaging, Selleck Cancer Library (AID 1347162; in the data active means plate-normalised HSF1 focus index below about 0.46); settings: human cells, at 10 µM; SSMD: measured here: HSF1 foci SSMD mean; cell count: measured here: cell number; plate-normalised HSF1 focus index: stronger effect = lower value
[10] = survival rescue of mitochondrial mutant cells in low glucose, primary screen, MELAS cybrids, Rieske KO mouse fibroblasts, CellTiter-Glo (AID 1508586;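 active means mean z-score across replicates of 1.96 or higher in either the MELAS or the Rieske mutant cell line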;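 further: z relative to plate mean and SD of compound and empty wells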)
[11] = ovarian cancer cell viability with rucaparib, profiling panel, oncology-focused library, rucaparib conditional (AID 1508598); settings: patient-derived ovarian cancer cells, CellTiter-Glo viability, 144 h, stronger effect = lower value
[12] = stronger effect = lower value, cell number ratio, induced over uninduced
[13] = measured here: relative caspase fold change +Dox/-Dox
[14] = measured here: total cells with miR-34 induction, stronger effect = lower value
[15] = measured here: total cells without miR-34 induction
[16] = MELAS cybrid survival, CellTiter-Glo 48 h, stronger effect = higher value
[17] = Rieske KO mouse fibroblast survival, CellTiter-Glo 72 h
[18] = at 0.000305 µM, OCI-C5x cells, with rucaparib 10 µM, 100% = cells with rucaparib alone
[19] = at 0.000305 µM, OCI-C5x cells, without rucaparib
[20] = at 0.000305 µM, OCI-P5x cells, with rucaparib 20 µM, 100% = cells with rucaparib alone
[21] = at 0.000305 µM, OCI-P5x cells, without rucaparib
[22] = at 0.00122 µM, OCI-C5x cells, with rucaparib 10 µM, 100% = cells with rucaparib alone
[23] = at 0.00122 µM, OCI-C5x cells, without rucaparib
[24] = at 0.00122 µM, OCI-P5x cells, with rucaparib 20 µM, 100% = cells with rucaparib alone
[25] = at 0.00122 µM, OCI-P5x cells, without rucaparib
[26] = at 0.00488 µM, OCI-C5x cells, with rucaparib 10 µM, 100% = cells with rucaparib alone
[27] = at 0.00488 µM, OCI-C5x cells, without rucaparib
[28] = at 0.00488 µM, OCI-P5x cells, with rucaparib 20 µM, 100% = cells with rucaparib alone
[29] = at 0.00488 µM, OCI-P5x cells, without rucaparib
[30] = at 0.0195 µM, OCI-C5x cells, with rucaparib 10 µM, 100% = cells with rucaparib alone
[31] = at 0.0195 µM, OCI-C5x cells, without rucaparib
[32] = at 0.0195 µM, OCI-P5x cells, with rucaparib 20 µM, 100% = cells with rucaparib alone
[33] = at 0.0195 µM, OCI-P5x cells, without rucaparib
[34] = at 0.0781 µM, OCI-C5x cells, with rucaparib 10 µM, 100% = cells with rucaparib alone
[35] = at 0.0781 µM, OCI-C5x cells, without rucaparib
[36] = at 0.0781 µM, OCI-P5x cells, with rucaparib 20 µM, 100% = cells with rucaparib alone
[37] = at 0.0781 µM, OCI-P5x cells, without rucaparib
[38] = at 0.313 µM, OCI-C5x cells, with rucaparib 10 µM, 100% = cells with rucaparib alone
[39] = at 0.313 µM, OCI-C5x cells, without rucaparib
[40] = at 0.313 µM, OCI-P5x cells, with rucaparib 20 µM, 100% = cells with rucaparib alone
[41] = at 0.313 µM, OCI-P5x cells, without rucaparib
[42] = at 1.25 µM, OCI-C5x cells, with rucaparib 10 µM, 100% = cells with rucaparib alone
[43] = at 1.25 µM, OCI-C5x cells, without rucaparib
[44] = at 1.25 µM, OCI-P5x cells, with rucaparib 20 µM, 100% = cells with rucaparib alone
[45] = at 1.25 µM, OCI-P5x cells, without rucaparib
[46] = at 5 µM, OCI-C5x cells, with rucaparib 10 µM, 100% = cells with rucaparib alone
[47] = at 5 µM, OCI-C5x cells, without rucaparib
[48] = at 5 µM, OCI-P5x cells, with rucaparib 20 µM, 100% = cells with rucaparib alone
[49] = at 5 µM, OCI-P5x cells, without rucaparib

CN(c1ncccc1CNc1nc(Nc2ccc3c(c2)CC(=O)N3)ncc1C(F)(F)F)S(C)(=O)=O
AC50 [1]: 5.25 µM (active) | AC50 [2]: 5.9 µM (active) | AC50 [3]: 4.18 µM (active) | AC50 [4]: 8.33 µM (active) | AC50 [5]: 3.72 µM (active) | AC50 [6]: 8.33 µM (active) | IC50 [7]: 11.8 µM (active) | fold change [8, 12]: 0.847 (inactive) and 0.961 (inactive) and 0.946 (inactive) | fold change [8, 13]: 0.469 and 1.06 and 0.671 | cell count [8, 14]: 1490 and 1380 and 1080 | cell count [8, 15]: 1760 and 1430 and 1140 | SSMD [9]: -7.81 | cell count [9]: 4390 | plate-normalised HSF1 focus index [9]: 0.528 (inactive) | z-score [10, 16]: -0.34 (inactive) and -0.161 (inactive) and 2.09 (active) | z-score [10, 17]: -0.291 and -0.23 and -5.55 | viability [11, 18]: 100% (inactive) | viability [11, 19]: 125% (inactive) | viability [11, 20]: 105% (inactive) | viability [11, 21]: 110% (inactive) | viability [11, 22]: 110% (inactive) | viability [11, 23]: 111% (inactive) | viability [11, 24]: 110% (inactive) | viability [11, 25]: 110% (inactive) | viability [11, 26]: 106% (inactive) | viability [11, 27]: 130% (inactive) | viability [11, 28]: 99.2% (active) | viability [11, 29]: 108% (inactive) | viability [11, 30]: 115% (inactive) | viability [11, 31]: 122% (inactive) | viability [11, 32]: 106% (inactive) | viability [11, 33]: 106% (inactive) | viability [11, 34]: 111% (inactive) | viability [11, 35]: 122% (inactive) | viability [11, 36]: 92.3% (active) | viability [11, 37]: 101% (inactive) | viability [11, 38]: 110% (inactive) | viability [11, 39]: 119% (inactive) | viability [11, 40]: 90.8% (active) | viability [11, 41]: 93.6% (active) | viability [11, 42]: 110% (inactive) | viability [11, 43]: 110% (inactive) | viability [11, 44]: 76.7% (active) | viability [11, 45]: 73.3% (active) | viability [11, 46]: 13% (active) | viability [11, 47]: 19.1% (active) | viability [11, 48]: 33.5% (active) | viability [11, 49]: 24.3% (active)

c1ccc2c(CCNc3ccc(Nc4ccncc4)cc3)c[nH]c2c1
AC50 [1]: 18.6 µM (active) | AC50 [2]: 18.7 µM (active) | AC50 [3]: 18.7 µM (active) | AC50 [4]: 20.9 µM (active) | AC50 [5]: 26.3 µM (active) | AC50 [6]: 23.5 µM (active) | IC50 [7]: 5.9 µM (active) | fold change [8, 12]: 1.02 (inactive) | fold change [8, 13]: 1.37 | cell count [8, 14]: 2540 | cell count [8, 15]: 2490 | SSMD [9]: -0.197 | cell count [9]: 6510 | plate-normalised HSF1 focus index [9]: 0.99 (inactive) | z-score [10, 16]: -0.455 (inactive) | z-score [10, 17]: -0.307 | viability [11, 18]: 116% (inactive) | viability [11, 19]: 111% (inactive) | viability [11, 20]: 114% (inactive) | viability [11, 21]: 116% (inactive) | viability [11, 22]: 116% (inactive) | viability [11, 23]: 111% (inactive) | viability [11, 24]: 117% (inactive) | viability [11, 25]: 121% (inactive) | viability [11, 26]: 116% (inactive) | viability [11, 27]: 99.7% (active) | viability [11, 28]: 112% (inactive) | viability [11, 29]: 119% (inactive) | viability [11, 30]: 111% (inactive) | viability [11, 31]: 105% (inactive) | viability [11, 32]: 111% (inactive) | viability [11, 33]: 122% (inactive) | viability [11, 34]: 104% (inactive) | viability [11, 35]: 111% (inactive) | viability [11, 36]: 112% (inactive) | viability [11, 37]: 122% (inactive) | viability [11, 38]: 110% (inactive) | viability [11, 39]: 101% (inactive) | viability [11, 40]: 99.7% (active) | viability [11, 41]: 110% (inactive) | viability [11, 42]: 107% (inactive) | viability [11, 43]: 107% (inactive) | viability [11, 44]: 94.3% (active) | viability [11, 45]: 104% (inactive) | viability [11, 46]: 25.5% (active) | viability [11, 47]: 106% (inactive) | viability [11, 48]: 78.5% (active) | viability [11, 49]: 99% (active)

COc1cc2nccc(Oc3ccc(NC(=O)C4(C(=O)Nc5ccc(F)cc5)CC4)cc3)c2cc1OC
AC50 [1]: 13.2 µM (active) | AC50 [2]: 2.35 µM (active) | AC50 [3]: 4.69 µM (active) | AC50 [4]: 16.6 µM (active) | AC50 [5]: 7.42 µM (active) | AC50 [6]: 11.8 µM (active) | IC50 [7]: 8.33 µM (active) | fold change [8, 12]: 1.18 (inactive) and 1.06 (inactive) | fold change [8, 13]: 0.894 and 0.677 | cell count [8, 14]: 1810 and 3700 | cell count [8, 15]: 1540 and 3490 | z-score [10, 16]: -0.475 (inactive) and -0.436 (inactive) | z-score [10, 17]: 1.25 and 1.04 | viability [11, 18]: 114% (inactive) | viability [11, 19]: 126% (inactive) | viability [11, 20]: 85.5% (active) | viability [11, 21]: 68.9% (active) | viability [11, 22]: 115% (inactive) | viability [11, 23]: 119% (inactive) | viability [11, 24]: 59.2% (active) | viability [11, 25]: 22.8% (active) | viability [11, 26]: 110% (inactive) | viability [11, 27]: 114% (inactive) | viability [11, 28]: 94.7% (active) | viability [11, 29]: 99.9% (active) | viability [11, 30]: 118% (inactive) | viability [11, 31]: 122% (inactive) | viability [11, 32]: 94.3% (active) | viability [11, 33]: 101% (inactive) | viability [11, 34]: 127% (inactive) | viability [11, 35]: 115% (inactive) | viability [11, 36]: 93.1% (active) | viability [11, 37]: 101% (inactive) | viability [11, 38]: 130% (inactive) | viability [11, 39]: 129% (inactive) | viability [11, 40]: 87.8% (active) | viability [11, 41]: 94.8% (active) | viability [11, 42]: 147% (inactive) | viability [11, 43]: 133% (inactive) | viability [11, 44]: 84.5% (active) | viability [11, 45]: 91.5% (active) | viability [11, 46]: 146% (inactive) | viability [11, 47]: 133% (inactive) | viability [11, 48]: 74.7% (active) | viability [11, 49]: 85.4% (active)

OCc1ccc(-c2ccc(-c3ccc(CO)s3)o2)s1
AC50 [1]: 14.8 µM (active) | AC50 [2]: 20.9 µM (active) | AC50 [3]: 18.7 µM (active) | AC50 [4]: 16.6 µM (active) | AC50 [5]: 23.5 µM (active) | AC50 [6]: 16.6 µM (active) | fold change [8, 12]: 0.99 (inactive) and 0.88 (inactive) | fold change [8, 13]: 0.768 and 1.19 | cell count [8, 14]: 3070 and 2470 | cell count [8, 15]: 3100 and 2800 | z-score [10, 16]: -0.467 (inactive) | z-score [10, 17]: 0.342
